About 79,000 compounds went through this panel and 15% of them were active in at least one assay; those are over-represented in the sample as a whole. Unmarked numbers belong to inactive results. The source made the active and inactive calls. No stated cut-off is given here; in the data, active means growth inhibition above about 70%; inactive means the rest.
Tests used:
[1] = NCI Yeast Anticancer Drug Screen. Data for the rad50 strain (AID 155);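 further: 0% = growth of vehicle-only cultures of the same strain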; conditions: S. cerevisiae rad50 strain growth inhibition, active compounds read high
Summary of the method: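 Growth of the mutant yeast was measured after compound exposure and referenced to vehicle-treated cultures.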

[2] = NCI Yeast Anticancer Drug Screen. Data for the mec2-1 strain (AID 157); conditions: S. cerevisiae mec2-1 strain, active compounds read high
Summary of the method: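 Vehicle-treated cultures served as reference for growth inhibition of compound-exposed mec2-1 yeast.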

[3] = NCI Yeast Anticancer Drug Screen. Data for the sgs1 mgt1 strain (AID 161);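 further: 0% = growth of cultures given vehicle only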; conditions: S. cerevisiae sgs1 mgt1 strain, active compounds read high
Summary of the method: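 Read-out: growth inhibition vs vehicle controls. Cells: mutant yeast strain deficient in DNA damage repair.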

[4] = NCI Yeast Anticancer Drug Screen. Data for the cln2 rad14 strain (AID 165);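 further: 0% = growth equal to vehicle treated cultures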; conditions: S. cerevisiae cln2 rad14 strain, active compounds read high
Summary of the method: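 Each compound was tested on cln2 rad14 yeast. Inhibition of growth was calculated against vehicle-exposed controls.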

[5] = NCI Yeast Anticancer Drug Screen. Data for the bub3 strain (AID 167); conditions: S. cerevisiae bub3 mutant strain, active compounds read high
Summary of the method: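 Whole-cell yeast assay. The mutant strain was incubated with compounds, and growth inhibition was determined by comparison with vehicle-treated cells.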

[6] = NCI Yeast Anticancer Drug Screen. Data for the mlh1 rad18 strain (AID 175); conditions: S. cerevisiae mlh1 rad18 strain growth inhibition, active compounds read high
Summary of the method: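 Vehicle-treated cultures served as the reference for growth inhibition in a yeast strain carrying DNA damage repair alterations exposed to each compound.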

[7] = at 5.0 µM (retest, dose inferred, filed as 0.5)
[8] = at 50.0 µM (retest, dose inferred, filed as 5.0)

For `CSCSCC(CO)NC(=O)/C=C/c1c(C)[nH]c(=O)[nH]c1=O` (stereo not given), the growth inhibition [1, 7] was -2%, the growth inhibition [1, 8] was 0% and the growth inhibition ([1]; at 50.0 µM) was 92.5% (active). For the same compound, the growth inhibition [2, 7] was 1%, the growth inhibition [2, 8] was 7% and the growth inhibition ([2]; at 50.0 µM) was 94.2% (active). The growth inhibition [3, 7] was 1%, the growth inhibition [3, 8] was 4% and the growth inhibition ([3]; at 50.0 µM) was 93.8% (active). The growth inhibition [4, 7] was -3%, the growth inhibition [4, 8] was -11% and the growth inhibition ([4]; at 50.0 µM) was 92.2% (active). For the same compound, the growth inhibition [5, 7] was 3%, the growth inhibition [5, 8] was 21% and the growth inhibition ([5]; at 50.0 µM) was 92.8% (active). The growth inhibition [6, 7] was 3%, the growth inhibition [6, 8] was 8% and the growth inhibition ([6]; at 50.0 µM) was 92.9% (active).

In the case of `CCCCCCCCCCCCNCc1ccc2c(c1)OCO2`, the growth inhibition [1, 7] is reported as 98% (active), the growth inhibition [1, 8] is reported as 96% (active) and the growth inhibition ([1]; at 50.0 µM) is reported as 98.8% (active). The growth inhibition [2, 7] was 99% (active), the growth inhibition [2, 8] was 97% (active) and the growth inhibition ([2]; at 50.0 µM) was 99.1% (active). For the same compound, the growth inhibition [3, 7] was 99% (active), the growth inhibition [3, 8] was 96% (active) and the growth inhibition ([3]; at 50.0 µM) was 57.8%. The growth inhibition [4, 7] was 99% (active), the growth inhibition [4, 8] was 96% (active) and the growth inhibition ([4]; at 50.0 µM) was 95.9% (active). For the same compound, the growth inhibition [5, 7] was 99% (active), the growth inhibition [5, 8] was 95% (active) and the growth inhibition ([5]; at 50.0 µM) was 98.7% (active). For the same compound, the growth inhibition [6, 7] was 99% (active), the growth inhibition [6, 8] was 95% (active) and the growth inhibition ([6]; at 50.0 µM) was 99% (active).

With `S=c1[nH]c(-c2ccccc2)cs1` the growth inhibition [1, 7] was -2%, the growth inhibition [1, 8] was 77% (active) and the growth inhibition ([1]; at 50.0 µM) was 79.5% (active). For the same compound, the growth inhibition [2, 7] was 0%, the growth inhibition [2, 8] was 71% (active) and the growth inhibition ([2]; at 50.0 µM) was 85.1% (active). For the same compound, the growth inhibition [3, 7] was 0%, the growth inhibition [3, 8] was 83% (active) and the growth inhibition ([3]; at 50.0 µM) was 92% (active). For the same compound, the growth inhibition [4, 7] was -15%, the growth inhibition [4, 8] was 73% (active) and the growth inhibition ([4]; at 50.0 µM) was 80.2% (active). The growth inhibition [5, 7] was -24%, the growth inhibition [5, 8] was 89% (active) and the growth inhibition ([5]; at 50.0 µM) was 74% (active). The growth inhibition [6, 7] was 1%, the growth inhibition [6, 8] was 89% (active) and the growth inhibition ([6]; at 50.0 µM) was 89.5% (active).

With `Cc1ccc(S(=O)(=O)NNC2Oc3cc4c(cc3C(c3ccccc3O)C2C)OCO4)cc1` (stereo not given) the growth inhibition [1, 7] was -12%, the growth inhibition [1, 8] was 98% (active) and the growth inhibition ([1]; at 50.0 µM) was 97.4% (active). For the same compound, the growth inhibition [2, 7] was -3%, the growth inhibition [2, 8] was 98% (active) and the growth inhibition ([2]; at 50.0 µM) was 95.7% (active). The growth inhibition [3, 7] was -2%, the growth inhibition [3, 8] was 98% (active) and the growth inhibition ([3]; at 50.0 µM) was 95.7% (active). The growth inhibition [4, 7] was 19%, the growth inhibition [4, 8] was 97% (active) and the growth inhibition ([4]; at 50.0 µM) was 97% (active). The growth inhibition [5, 7] was -11%, the growth inhibition [5, 8] was 98% (active) and the growth inhibition ([5]; at 50.0 µM) was 96.2% (active). For the same compound, the growth inhibition [6, 7] was 22%, the growth inhibition [6, 8] was 97% (active) and the growth inhibition ([6]; at 50.0 µM) was 96.2% (active).

`Cc1ccc([N+](=O)[O-])cc1Cl` gave a growth inhibition [1, 7] of -3%, a growth inhibition [1, 8] of -4% and a growth inhibition ([1]; at 50.0 µM) of -4.35%. The growth inhibition [2, 7] was 2%, the growth inhibition [2, 8] was -2% and the growth inhibition ([2]; at 50.0 µM) was -8.45%. For the same compound, the growth inhibition [3, 7] was 1%, the growth inhibition [3, 8] was -1% and the growth inhibition ([3]; at 50.0 µM) was -2.6%. The growth inhibition [4, 7] was -2%, the growth inhibition [4, 8] was -1% and the growth inhibition ([4]; at 50.0 µM) was 93.2% (active). For the same compound, the growth inhibition [5, 7] was -3%, the growth inhibition [5, 8] was -4% and the growth inhibition ([5]; at 50.0 µM) was -3.85%. For the same compound, the growth inhibition [6, 7] was -1%, the growth inhibition [6, 8] was -6% and the growth inhibition ([6]; at 50.0 µM) was -2.45%.

With `Cc1ccc(N=C(N)Nc2ccc(C)cn2)nc1` the growth inhibition [1, 7] was 6%, the growth inhibition [1, 8] was 78% (active) and the growth inhibition ([1]; at 50.0 µM) was 84.5% (active). For the same compound, the growth inhibition [2, 7] was 2%, the growth inhibition [2, 8] was 68% and the growth inhibition ([2]; at 50.0 µM) was 77.9% (active). It also gave a growth inhibition [3, 7] of 4%, a growth inhibition [3, 8] of 69% and a growth inhibition ([3]; at 50.0 µM) of 44.6%. The growth inhibition [4, 7] was 19%, the growth inhibition [4, 8] was 74% (active) and the growth inhibition ([4]; at 50.0 µM) was 40%. The growth inhibition [5, 7] was -5%, the growth inhibition [5, 8] was 70% (active) and the growth inhibition ([5]; at 50.0 µM) was 79.3% (active). The growth inhibition [6, 7] was 5%, the growth inhibition [6, 8] was 72% (active) and the growth inhibition ([6]; at 50.0 µM) was 41.5%.

`S=C(Nc1ccccc1)NC1CC2C=CC1CC2` (stereo not given) gave a growth inhibition [1, 7] of -9%, a growth inhibition [1, 8] of -4% and a growth inhibition ([1]; at 50.0 µM) of -5%. The growth inhibition [2, 7] was -11%, the growth inhibition [2, 8] was -12% and the growth inhibition ([2]; at 50.0 µM) was 7.2%. It also gave a growth inhibition [3, 7] of -4%, a growth inhibition [3, 8] of 2% and a growth inhibition ([3]; at 50.0 µM) of 1.6%. For the same compound, the growth inhibition [4, 7] was -23%, the growth inhibition [4, 8] was -11% and the growth inhibition ([4]; at 50.0 µM) was 31.6%. The growth inhibition [5, 7] was -4%, the growth inhibition [5, 8] was 0% and the growth inhibition ([5]; at 50.0 µM) was 19.6%. The growth inhibition [6, 7] was -4%, the growth inhibition [6, 8] was -13% and the growth inhibition ([6]; at 50.0 µM) was 13.2%.

Work on `Brc1ccc2[nH]c3ccccc3c2c1` yielded a growth inhibition [1, 7] of 2%, a growth inhibition [1, 8] of 33% and a growth inhibition ([1]; at 50.0 µM) of 57.7%. It also gave a growth inhibition [2, 7] of -4%, a growth inhibition [2, 8] of 67% and a growth inhibition ([2]; at 50.0 µM) of 44.9%. The growth inhibition [3, 7] was -3%, the growth inhibition [3, 8] was 47% and the growth inhibition ([3]; at 50.0 µM) was 86.8% (active). For the same compound, the growth inhibition [4, 7] was -2%, the growth inhibition [4, 8] was 65% and the growth inhibition ([4]; at 50.0 µM) was 54.2%. It also gave a growth inhibition [5, 7] of 3%, a growth inhibition [5, 8] of 57% and a growth inhibition ([5]; at 50.0 µM) of 55.2%. For the same compound, the growth inhibition [6, 7] was 4%, the growth inhibition [6, 8] was 75% (active) and the growth inhibition ([6]; at 50.0 µM) was 90% (active).

For `Cn1nc2c(c(Cl)c1=O)Nc1ccccc1O2`, the growth inhibition [1, 7] was -32%, the growth inhibition [1, 8] was -16% and the growth inhibition ([1]; at 50.0 µM) was 0.85%. The growth inhibition [2, 7] was -9%, the growth inhibition [2, 8] was -34% and the growth inhibition ([2]; at 50.0 µM) was -30.4%. It also gave a growth inhibition [3, 7] of -20%, a growth inhibition [3, 8] of -19% and a growth inhibition ([3]; at 50.0 µM) of -24.8%. The growth inhibition [4, 7] was -8%, the growth inhibition [4, 8] was -9% and the growth inhibition ([4]; at 50.0 µM) was 23.1%. For the same compound, the growth inhibition [5, 7] was -45%, the growth inhibition [5, 8] was -18% and the growth inhibition ([5]; at 50.0 µM) was 1.35%. The growth inhibition [6, 7] was -25%, the growth inhibition [6, 8] was -14% and the growth inhibition ([6]; at 50.0 µM) was -6.7%.

Work on `CN(C)CCC(=O)c1ccc2c(ccc3ccccc32)c1` yielded a growth inhibition [1, 7] of 5%, a growth inhibition [1, 8] of 36% and a growth inhibition ([1]; at 50.0 µM) of 69.7%. For the same compound, the growth inhibition [2, 7] was 10%, the growth inhibition [2, 8] was 83% (active) and the growth inhibition ([2]; at 50.0 µM) was 66.8%. The growth inhibition [3, 7] was 8%, the growth inhibition [3, 8] was 92% (active) and the growth inhibition ([3]; at 50.0 µM) was 90.5% (active). It also gave a growth inhibition [4, 7] of -3%, a growth inhibition [4, 8] of 51% and a growth inhibition ([4]; at 50.0 µM) of -7.8%. The growth inhibition [5, 7] was 6%, the growth inhibition [5, 8] was 94% (active) and the growth inhibition ([5]; at 50.0 µM) was 84.7% (active). For the same compound, the growth inhibition [6, 7] was 0%, the growth inhibition [6, 8] was 90% (active) and the growth inhibition ([6]; at 50.0 µM) was 77.2% (active).

From PubChem BioAssay (NCI)
